High-throughput results: PubChem BioAssay, National Center for Advancing Translational Sciences (NCATS)
SMN2 splice up = qHTS Assay for Enhancers of SMN2 Splice Variant Expression; 2.8% of 210,000 active; Potency, µM (doses to about 46.1 µM), most hits filed as activators; HEK293 SMN2-luciferase splicing reporter, luminescence, 30-36 h; AID 1458, 2008; also: nearly all actives have a fitted effect of over 55% in size
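qHTS luciferase splicing reporter: luminescence rises when SMN2 exon 7 is included in transfected HEK293 cells. Compound exposure lasted 30-36 h at 37C, with 4.5 mM final sodium butyrate as control, followed by a ONE-Glo read.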
NPC1 prom act = qHTS Assay for NPC1 Promoter Activators; AID 485313, 2010; 2.4% of 320,000 active; Huh7 NPC1 promoter luciferase reporter, 24 h; Potency, µM (top dose mostly 9.22 µM), actives largely listed as activators; also: nearly all actives have a fitted effect of over 60% in size
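Luminescence read-out of NPC1 promoter-driven luciferase in stably transfected Huh7 cells; compounds delivered in DMSO and left 24 h at 37C, 5% CO2, qHTS titration format.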
Rab9 promoter act = qHTS Assay for Rab9 Promoter Activators. Huh7 Rab9 promoter-luciferase reporter, luminescence, 24 h. Potency, µM (titrated, usually from 9.22 µM), hits mostly activators. 2.8% of 320,000 active. AID 485297, 2010; also: nearly all actives have a fitted effect of over 60% in size
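Luminescence read-out: Huh7 cells stably expressing Rab9-luciferase, treated 24 h with compound at 37 °C, then lysed with luciferase reagent for 10 min at ambient before reading.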
ELG1 genotoxic = qHTS screen for small molecules that induce genotoxicity in human embryonic kidney (HEK293T) cells expressing luciferase-tagged ELG1; 1.3% of 330,000 active; HEK293T ELG1-luciferase reporter, luminescence, 16 h; Potency, µM (top dose mostly 46 µM), most hits filed as activators; also: nearly all actives have a fitted effect of over 60% in size
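Reporter readout depends on ELG1 protein level, which increases with genetic stress. After 16 hr compound exposure at 37 °C, luciferase activity was quantified using ONE-Glo.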
FLuc counter = qHTS profiling assay for firefly luciferase inhibitor/activator using purifed enzyme and Km concentrations of substrates (counterscreen for miR-21 project) | Luciferin 4-monooxygenase (Photinus pyralis), P08659 | purified FLuc, Km substrates, luminescence inhibition | Potency, µM (titrated, usually from 57.5 µM), most hits filed as inhibitors | 6.9% of 360,000 active | AID 588342, 2011; also: nearly all actives have a fitted effect of over 55% in size
Target sequence (P08659 whole entry, looked up): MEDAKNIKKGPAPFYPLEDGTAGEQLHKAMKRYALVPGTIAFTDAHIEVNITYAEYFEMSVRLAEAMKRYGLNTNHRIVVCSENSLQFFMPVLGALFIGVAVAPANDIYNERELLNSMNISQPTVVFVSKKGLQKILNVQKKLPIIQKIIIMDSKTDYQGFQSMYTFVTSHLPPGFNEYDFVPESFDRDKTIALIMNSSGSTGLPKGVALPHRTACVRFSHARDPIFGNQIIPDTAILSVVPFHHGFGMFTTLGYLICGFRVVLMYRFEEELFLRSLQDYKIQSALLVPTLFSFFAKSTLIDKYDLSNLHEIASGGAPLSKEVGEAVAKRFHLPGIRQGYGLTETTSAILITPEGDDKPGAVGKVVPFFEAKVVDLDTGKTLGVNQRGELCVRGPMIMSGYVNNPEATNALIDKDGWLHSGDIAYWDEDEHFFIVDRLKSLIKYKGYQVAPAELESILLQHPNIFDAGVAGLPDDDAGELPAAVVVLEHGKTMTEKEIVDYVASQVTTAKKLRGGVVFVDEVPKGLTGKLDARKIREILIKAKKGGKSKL
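Purified P. pyralis luciferase (10nM final) with 10uM D-luciferin and 10uM ATP (Km levels) in 50mM Tris acetate pH 7.5, 10mM Mg acetate, 0.01% Tween-20, 0.05% BSA; qHTS 6-point titration, ~60 µM downward; luminescence read.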
Numbers stand for hits; n = inactive; u = inconclusive; x = no result given; ! = a repeat was not active; [ ] = remark or other dose. In the library only some 7.4% were active in any assay of this set; here they are far more common. Calls follow the shape of the dose curve; as a rule, active = well fitted curve in the direction sought with a large enough effect; inconclusive = small, poorly fitted or top-dose-only effect, or another doubt; inactive = no such curve, though single readings can be large; an effect the other way counts as inactive or inconclusive.

SMILES	SMN2 splice up	NPC1 prom act	Rab9 promoter act	ELG1 genotoxic	FLuc counter
CCCC(=O)Nc1ccc2nn(-c3ccc(OC)cc3)nc2c1	x	u	2µM	u	5.4µM
CC1(C)O[C@@H]2O[C@H]([C@@H]3COC(C)(C)O3)[C@H](N)[C@H]2O1	n[9.22 µM]	x	x	x	x
COc1ccc(C(O)C2=CCCC2=O)cc1 (stereo not drawn)	n	x	x	x	x
COc1cccc(Cc2n[nH]c(=S)n2Cc2ccco2)c1	x	n	n	n	n
CC(=O)Nc1ccc(/C=N/NC(=O)c2cc(-c3ccco3)nc3ccccc23)cc1	x	n	n	n	2.1µM
Cc1ccc(C(CC(=O)c2ccco2)SCCO)cc1 (stereo not drawn)	n	n	n	u	10.7µM
NS(=O)(=O)c1ccc(CCNC(=O)CCNS(=O)(=O)c2ccccc2C(F)(F)F)cc1	x	n	n	n	x
COc1cc(/C=N/n2cnc3c(sc4nc(C)cc(C)c43)c2=O)ccc1O	x	n	n	n	n
COc1ccc2[nH]cc(CCNS(=O)(=O)c3ccc(C)cc3)c2c1	x	n	n	n	n
CCS(=O)(=O)N1CCN(S(=O)(=O)c2ccc3c(c2)OCCO3)CC1	x	n	n	n	n
COc1ccc2c(COC(=O)c3n[nH]c4ccccc34)cc(=O)oc2c1	20µM	3.2µM	3.5µM	u	3µM
c1cncc(-c2nc3ccccc3[nH]2)c1	n	n	n	n	u
COC(=O)[C@@H](Cc1c[nH]c2ccccc12)NC(=O)CNC(=O)c1ccccc1OC	x	n	n	n	n
COC(=O)c1ccc2c(c1)C(=O)/C(=C/c1ccc(C)cc1)O2	11µM	u	u	n	u
c1ccc(Cc2nc3ccccc3o2)cc1	n	n	n	n	19µM
COc1ccc2nc(SCC(=O)C(C)(C)C)[nH]c2c1	x	2µM	2.24µM	14.6µM	u
COc1ccc(C(=O)Cn2c(NCCO)nc3ccccc32)cc1	n	n	n	n	n
O=C(COC(=O)CCC(=O)c1ccc2c(c1)OCCO2)NCc1ccc2c(c1)OCO2	n	n	n	n	11µM
Cc1ccc(Nc2ncnc(-n3cccc3)n2)cc1Cl	x	u	3.2µM	u	2.7µM
CC1CCCN(c2oc(-c3cccc4ccccc34)nc2C#N)C1 (stereo not drawn)	n	u	u	u	5.4µM
O=C(NC(=S)Nc1cc(C(F)(F)F)ccc1Cl)c1ccccc1	n	n	n	n	n
COc1ccc(-c2noc(CSc3nnc(-c4ccncc4)n3-c3ccc(OC)cc3)n2)cc1	n	x	x	x	n
O=C1COc2ccc(C(=O)COC(=O)Cn3cnc4ccccc43)cc2N1	n	n	n	n	n
Cc1cccc2c(C(=O)N3CCN(c4ccccn4)CC3)cc(-c3cccc(Br)c3)nc12	x	n	n	n	n
Cc1cccc(C)c1NC(=O)C(=O)NCC1CCCN1S(=O)(=O)c1cccs1 (stereo not drawn)	x	n	n	n	n
SMILES	SMN2 splice up	NPC1 prom act	Rab9 promoter act	ELG1 genotoxic	FLuc counter
CCOc1ccc(OCCSc2nc(C)cc(=O)[nH]2)cc1	n	u	u	u	13µM
C=CCC(CC=C)(CNC(=O)C(=O)Nc1ccc(Br)cc1)c1ccc(OC)c(OC)c1	n	x	x	x	n
O=C(NCc1ccccc1)C(c1ccco1)N(C(=O)c1ccccn1)c1ccccc1 (stereo not drawn)	x	n	n	n	n
CC(C)(C)c1nnc(NC(=O)COc2ccc3c(c2)OCO3)s1	x	3.5µM	u	u	12µM
CC(C)Cn1c(N)c(C(=O)CSc2ncnc3sc4c(c23)CCCC4)c(=O)n(C)c1=O	n	n	n	n	n
Cn1cc(CNCc2ccc(OC(F)(F)F)cc2)c(-c2ccc3c(c2)OCCO3)n1	x	n	n	n	n
Cc1ccc(NC(=O)c2sc3nc(-c4cccs4)ccc3c2N)cc1F	n	x	x	x	n
O=C(COC(=O)C1CC1)NCc1ccccc1	x	n	n	n	n
COc1cc(/C=C2\SC(=S)N(NC(=O)c3cccc(O)c3)C2=O)ccc1O	x	n	n	n	11µM
O=C(NC(=S)NCCO)c1sc2ccccc2c1Cl	13µM	u	2.8µM	u	6µM
COc1ccccc1C(=O)NNC(=O)c1cccc(F)c1	3.16µM	u	u	u	15.1µM
Cc1cccnc1NC(=O)CNC(=O)c1cccs1	x	n	n	n	n
CCCc1ccc(Oc2cc(Cl)nc(N)n2)cc1	n[1.84 µM]	n	u	n	n
COc1cccc(Nc2nc(-c3ccc4c(c3)OCCO4)cs2)c1	14µM	u	3.2µM	u	3.4µM
Cc1ccc(CCC(=O)Nc2ccccc2C(=O)O)o1	x	u	u	u	16.9µM
CN(C)c1ncnc2sc(-c3ccccc3)cc12	x	n	n	n	15µM
O=C(/C=C/c1ccc2c(c1)OCCCO2)c1ccccc1O	u	3.16µM	1.78µM	16.4µM	0.269µM
O=C(Cc1ccc(F)cc1)N[C@@H]1c2ccccc2CC[C@H]1OCc1ccccc1	x	x	x	n	x
Cc1occc1C(=O)N/N=C/C(Br)=C/c1ccccc1	8.9µM	1.8µM	0.89µM	u	2.7µM
COc1ccc(C(=O)Nc2cccc(/C(C)=N/NC(=O)c3ccc([N+](=O)[O-])cc3)c2)cc1OC	n	n	n	n	5.4µM
O=C(O)/C=C/C(=O)Nc1ccc(-c2ccccc2)cc1	n	n	n	n	6.7µM
COc1ccc(C2OC(=O)CC2C(=O)NCc2ccc(Cl)cc2)cc1OC (stereo not drawn)	u	u	u	u	17µM
O=C(Nc1ccc(Nc2ccccc2)cc1)c1ccco1	12.6µM	u	0.562µM	9.2µM	7.57µM
O=C1CN(C(=O)CNC(=O)c2ccc(Cl)cc2Cl)CCN1	x	n	n	n	n
O=C(NCc1ccco1)c1ccccc1NS(=O)(=O)c1ccc(Br)s1	n	n	n	n	n
SMILES	SMN2 splice up	NPC1 prom act	Rab9 promoter act	ELG1 genotoxic	FLuc counter
Cc1ccc(-c2cc(C(=O)Nc3cc(C)on3)c3ccccc3n2)cc1	n	n	n	n	n
O=C1C(Cl)=C(N2CCOCC2)C(=O)N1CCc1ccccc1	13µM	n	u	u	19µM
Cc1ccc(COc2ccc(-c3cc(C(F)(F)F)n4nc(C)cc4n3)cc2)cc1	n	x	x	x	n
O=C(N/C=C/c1ccco1)OCc1ccccc1	12.6µM	u	3.55µM	u	10.7µM
CC(/C=C1\SC(=S)N(CCC(=O)Nc2ccccc2O)C1=O)=C\c1ccccc1	x	n	n	n	n
O=C(N/N=C/C1CC=CCC1)c1ccccc1O (stereo not drawn)	n	n	n	n	15µM
